Experimental findings from PubChem BioAssay (EPA / NIEHS) are described below.

The AC50 is the midpoint of the concentration-response curve, whichever way the signal moves.

Assay [1] in a line: TOX21_p53_BLA_p2_viability: Viability Assessment in the Tox21 HCT-116 p53 Agonism Beta-lactamase Assay, Phase 2 (AID 2283591).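 Also: actives lower the ATP signal meaning cytotoxicity.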 The method in brief: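 HCT116 p53-bla cells, 4000/well, dosed after 5 h plating (217-fold dilution of DMSO stocks) and incubated 16 h at 37C. Viability taken as cellular ATP by CellTiter-Glo luminescence after 30 min RT; signal loss marks cytotoxicity.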

The nature of assay [2]: TOX21_p53_BLA_p3_viability: Viability Assessment in the Tox21 HCT-116 p53 Agonism Beta-lactamase Assay, Phase 3 (AID 2283593).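 Also: cells exposed to compound for 16 h before reading.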 A digest of the protocol: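 HCT116 cells, 4000/well, dosed 5 h after plating by pin transfer (217-fold dilution from DMSO stock) and incubated 16 h at 37C, 5% CO2. Viability read as ATP luminescence with CellTiter-Glo after 30 min at room temperature.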

Assay [3] concerns the target Cellular tumor antigen p53 (Homo sapiens) (UniProt P04637). The assay is described as follows: TOX21_p53_BLA_p3_ratio: Tox21 HCT-116 p53 Agonism Beta-lactamase Assay, Ratio, Phase 3 (AID 2283596). The method in brief: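 Cells were seeded at 4000/well, rested 5 h at 37C, then dosed with DMSO compound solutions (217-fold dilution) for 16 h. CCF4-AM substrate was loaded for 2 h at room temperature, and the 460/530 nm emission ratio was fitted for gain of signal versus DMSO.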

Assay [4] in a line: TOX21_p53_BLA_p4_viability: Viability Assessment in the Tox21 HCT-116 p53 Agonism Beta-lactamase Assay, Phase 4 (AID 2283597).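 Also: hits lower the luminescence signal meaning cytotoxicity.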 A digest of the protocol:
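4000 HCT116 cells per well; 5 h attachment; compounds from DMSO, 217-fold dilution; 16 h at 37C. Then CCF4-AM, 2 h RT, followed by CellTiter-Glo, 30 min RT, luminescence. Decrease = cytotoxicity.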

The target of assay [5] is Cellular tumor antigen p53 (Homo sapiens) (UniProt P04637). The assay is described as follows: TOX21_p53_BLA_p5_ratio: Tox21 HCT-116 p53 Agonism Beta-lactamase Assay, Ratio, Phase 5 (AID 2283599). The method in brief: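 HCT-116 p53-bla cells (4000/well) plated 5 h, dosed with compound (217-fold DMSO dilution) for 16 h at 37 C; CCF4-AM substrate 2 h at room temperature. Activity is the 460/530 nm emission ratio (405 nm excitation), fitted in gain-of-signal direction versus DMSO.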

The nature of assay [6]: TOX21_p53_BLA_p5_viability: Viability Assessment in the Tox21 HCT-116 p53 Agonism Beta-lactamase Assay, Phase 5 (AID 2283600). A digest of the protocol:
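Decreased CellTiter-Glo luminescence denotes lost viability. Exposure: 16 h at 37C, 5% CO2, with compounds from DMSO stocks diluted 217-fold in wells of 4000 cells.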

Assay [7] has as its target Cellular tumor antigen p53 (Homo sapiens) (UniProt P04637). The assay is described as follows: TOX21_p53_BLA_p4_ratio: Tox21 HCT-116 p53 Agonism Beta-lactamase Assay, Ratio, Phase 4 (AID 2283601). The method in brief: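 HCT-116 p53 beta-lactamase reporter cells (4000/well) preincubated 5 h, then compound (217-fold dilution of DMSO stock) for 16 h at 37C. CCF4-AM substrate added 2 h at room temperature; 460/530 nm emission ratio fitted upward versus DMSO.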

The next assay has as its target THRA (gene 7067) (UniProt P10827). Briefly: TOX21_TRA_COA_Antagonist_Followup_ratio: Tox21 Thyroid Hormone Receptor alpha Antagonism through Coactivator Recruitment Follow-Up Assay, Ratio (AID 2283953). A digest of the protocol: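 We measured antagonism of T3-type coactivator recruitment using a TR-FRET ratio (emission 520 and 495 nm) between a Tb-labelled anti-GST antibody on TRα LBD (2.5 nM) and SRC-2 peptide (200 nM). Activity was scaled between DMSO and T3 wells.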

Assay [8] addresses THRB (gene 7068) (UniProt P10828). The assay is described as follows: TOX21_TRB_BLA_Antagonist_Followup_ratio: Tox21 Thyroid Hormone Receptor beta Antagonism Beta-lactamase (BLA) Follow-Up Assay, Ratio (AID 2283958). A digest of the protocol:
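Using charcoal-stripped 2% FBS medium, human TRβ-LBD/GAL4 reporter HEK293T cells received test compounds for 18 h. The endpoint is the cleaved-to-uncleaved substrate ratio (460/530 nm).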

The nature of assay [9]: TOX21_TRB_BLA_Antagonist_Followup_viability: Viability Assessment in the Tox21 Thyroid Hormone Receptor beta Antagonism Beta-lactamase (BLA) Follow-Up Assay (AID 2283961). The method in brief: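 HEK293T cells with GAL4-human TRβ LBD and UAS-bla reporter, 3,000 cells/well in 2% charcoal-stripped FBS medium; 11-point concentrations in triplicate, 18 h at 37C. Viability from ATP by CellTiter-Glo luminescence, 30 min RT, same plates.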

Assay [10] has as its target THRB (gene 7068) (UniProt P10828). The assay is described as follows: TOX21_TRB_COA_Antagonist_Followup_ratio: Tox21 Thyroid Hormone Receptor beta Antagonism through Coactivator Recruitment Follow-Up Assay, Ratio (AID 2283967). A digest of the protocol:
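GST-TRb LBD 5.0 nM + 0.10% BSA, compound added; fluorescein-SRC-2 peptide 200 nM, Tb-anti-GST Ab 2 nM. TR-FRET, ex 340 / em 520:495 ratio. Norm: DMSO 0%, T3 100%.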

Assay [11] is described as follows: TOX21_TR_RXR_BLA_Antagonist_Followup_viability: Viability Assessment in the Tox21 Thyroid Hormone Receptor beta Retinoid X Receptor alpha (RXRa) Antagonism Beta-lactamase (BLA) Follow-Up Assay (AID 2283979). A digest of the protocol: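 RXRa-bla HEK293T cells (2,500/well, phenol red-free DMEM, 2% charcoal-stripped FBS) were attached 5 h, then exposed to compounds at 11 concentrations in triplicate for 16 h at 37C. Viability measured by CellTiter-Glo ATP luminescence, bidirectional fitting versus DMSO.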

Assay [12] can be described thus: CCTE_Harrill_HTTr_Viability_MCF7: CCTE's 6-hour Cell Viability Assessment for the High-Throughput Transcriptomics (HTTr) Platform, in MCF-7 cells cultured in DMEM + 10% fetal bovine serum, Harrill Lab (AID 2284010; active = hit-call score of the fitted dose curve at least 0.9, where 1 is the maximum; inactive = score below 0.9). A digest of the protocol:
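Eight-point concentration series, six-hour exposure. Propidium iodide exclusion imaged to assess membrane integrity as a cytotoxicity readout; bidirectional fitting was done with DMSO as negative control and activity baseline.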

Assay [13] is described as follows: CCTE_Harrill_HTTr_Apoptosis_MCF7: CCTE's 6-hour Apoptosis Assessment for the High-Throughput Transcriptomics (HTTr) Platform, in MCF-7 cells cultured in DMEM + 10% fetal bovine serum, Harrill Lab (AID 2284011; active = hit-call score of the fitted dose curve at least 0.9, where 1 is the maximum; inactive = score below 0.9). The method in brief: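 MCF-7 cells in DMEM + 10% FBS exposed 6 h to chemicals over an eight-point dilution series. Caspase-3/7 activation imaged by high-content CellEvent Green staining; fitted bidirectionally versus DMSO.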

Results filed as inconclusive are left out. Calls of active or inactive are those of the source. The calls were made as follows, unless noted: active = hit-call score of the fitted dose curve at least 0.9, where 1 is the maximum; inconclusive = response in the unintended direction; inactive = score below 0.9.

Cellular tumor antigen p53 (Homo sapiens), sequence (P04637 whole entry, looked up): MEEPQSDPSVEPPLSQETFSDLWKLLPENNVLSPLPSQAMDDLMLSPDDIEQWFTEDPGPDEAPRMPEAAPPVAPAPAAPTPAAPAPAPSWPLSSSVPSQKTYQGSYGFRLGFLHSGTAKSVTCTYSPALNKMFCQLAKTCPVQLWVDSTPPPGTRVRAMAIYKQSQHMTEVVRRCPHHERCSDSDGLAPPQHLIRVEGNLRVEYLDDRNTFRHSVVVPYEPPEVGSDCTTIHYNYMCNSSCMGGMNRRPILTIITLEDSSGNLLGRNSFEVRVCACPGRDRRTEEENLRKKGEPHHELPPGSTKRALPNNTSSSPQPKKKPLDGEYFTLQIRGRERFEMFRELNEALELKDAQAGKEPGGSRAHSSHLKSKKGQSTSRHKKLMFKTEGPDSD
THRB (gene 7068), sequence (P10828 whole entry, looked up, the tested form may be a part): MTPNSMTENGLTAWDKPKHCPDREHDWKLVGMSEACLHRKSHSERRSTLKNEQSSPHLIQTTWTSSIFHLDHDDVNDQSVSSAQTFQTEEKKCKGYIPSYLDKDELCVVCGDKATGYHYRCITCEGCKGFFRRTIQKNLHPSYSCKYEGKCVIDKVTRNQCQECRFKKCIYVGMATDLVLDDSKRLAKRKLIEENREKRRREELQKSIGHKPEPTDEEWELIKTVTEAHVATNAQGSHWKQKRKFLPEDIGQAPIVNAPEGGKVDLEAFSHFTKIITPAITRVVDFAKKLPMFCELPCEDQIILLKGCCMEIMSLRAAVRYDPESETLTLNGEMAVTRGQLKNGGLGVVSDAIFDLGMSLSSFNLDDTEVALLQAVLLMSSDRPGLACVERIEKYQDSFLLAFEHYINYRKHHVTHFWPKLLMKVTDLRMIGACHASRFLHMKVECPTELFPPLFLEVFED
THRA (gene 7067), sequence (P10827 whole entry, looked up, the tested form may be a part): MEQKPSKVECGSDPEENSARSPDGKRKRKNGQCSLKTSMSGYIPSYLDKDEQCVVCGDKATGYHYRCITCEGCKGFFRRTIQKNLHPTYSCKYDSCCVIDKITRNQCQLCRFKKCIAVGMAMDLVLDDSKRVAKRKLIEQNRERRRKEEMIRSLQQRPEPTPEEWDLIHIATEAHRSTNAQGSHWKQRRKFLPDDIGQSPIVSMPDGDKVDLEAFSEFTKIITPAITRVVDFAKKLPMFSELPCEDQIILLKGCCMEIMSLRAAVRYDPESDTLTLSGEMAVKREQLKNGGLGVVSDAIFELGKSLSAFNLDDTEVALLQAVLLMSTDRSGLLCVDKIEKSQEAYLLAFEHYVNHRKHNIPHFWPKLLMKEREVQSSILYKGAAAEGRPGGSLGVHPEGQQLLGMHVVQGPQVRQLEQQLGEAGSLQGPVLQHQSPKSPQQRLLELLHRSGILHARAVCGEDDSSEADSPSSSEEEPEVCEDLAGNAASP

For `C[C@@H]1C[C@H]2[C@@H]3CCC4=CC(=O)C=C[C@]4(C)[C@@]3(Cl)[C@@H](O)C[C@]2(C)[C@@]1(OC(=O)c1ccco1)C(=O)CCl`, the call in assay [1], in assay [2], in [3], in assay [4], in [5] and in assay [6] was inactive. Besides, the outcome (in assay [7]; with THRA (gene 7067); with THRB (gene 7068) [8]; in assay [9]; with THRB (gene 7068) [10]; in assay [11]) was inactive.
Turning to `CN1CCN(C2Cc3ccccc3Sc3ccc(Cl)cc32)CC1` (configuration not stated), the AC50 is 34.4 µM (active) in [1], 34.5 µM (active) in assay [2] and 34.3 µM (active) in assay [4]. In addition, the outcome in assay [3], in assay [6] and in assay [7] was inactive.
`CC1CC(=O)NN=C1c1ccc(NCC(C)(C)NCC(O)COc2cc(Cl)ccc2C#N)cc1` (configuration not stated): the result in [1], in [2], in assay [3], in [4] and in assay [7] was inactive.
Take `NNc1ccc(C(=O)O)cc1`: the outcome in assay [1], in [2], in [3], in assay [4], in assay [5] and in assay [7] was inactive.
As to `Nc1cc(-c2ccncc2)c[nH]c1=O`, the molecule was called inactive in assay [1], in assay [2], in [3], in assay [4], in [6] and in [7]. Further, the result in assay [12] and in [13] was inactive.
